PubChem BioAssay AID1851 (National Center for Advancing Translational Sciences (NCATS), 2009)
The campaign covered roughly 16,000 compounds. About 5,800 (36%) were called active. Not shown: some 23% with an inconclusive outcome. The call rests on the fitted dose curve; in most records, active means well fitted curve in the direction sought with a large enough effect; inconclusive means small, poorly fitted or top-dose-only effect, or effect the other way; inactive means no such curve, though single readings can be large or run the other way. The list shows a part of the results.

Target: Cytochrome P450 2C19 (Homo sapiens) (UniProt P33261)
Test: Cytochrome panel assay with activity outcomes
Conditions: recombinant CYP, pro-luciferin dealkylation, luminescence, p450-cyp2c19; series mostly up to 57.1 µM; activity, negative = inhibition: at the top concentration
On the % scale 0 is the no-effect control and ±100 the full control effect.

Sequence of Cytochrome P450 2C19 (Homo sapiens) (P33261 whole entry, looked up): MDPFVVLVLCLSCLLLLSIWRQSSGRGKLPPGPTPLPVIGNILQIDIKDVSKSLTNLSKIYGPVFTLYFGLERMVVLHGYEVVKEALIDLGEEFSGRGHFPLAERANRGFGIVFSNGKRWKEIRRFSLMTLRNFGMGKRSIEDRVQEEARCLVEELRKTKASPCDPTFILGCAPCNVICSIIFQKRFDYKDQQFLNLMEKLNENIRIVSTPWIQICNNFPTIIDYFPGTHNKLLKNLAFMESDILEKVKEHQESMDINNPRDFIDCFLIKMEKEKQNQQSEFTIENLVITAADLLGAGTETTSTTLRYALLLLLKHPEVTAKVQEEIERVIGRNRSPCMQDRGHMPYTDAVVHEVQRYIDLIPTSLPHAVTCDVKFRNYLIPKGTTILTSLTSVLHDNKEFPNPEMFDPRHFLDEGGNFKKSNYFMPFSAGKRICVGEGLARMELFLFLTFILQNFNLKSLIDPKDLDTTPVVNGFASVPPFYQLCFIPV

activity, negative = inhibition, inactive:
CCCn1nnnc1-c1cc(Cl)cc(Cl)c1 -63.7%, COc1ccc(C2=C(C#N)C(=O)OC2)cc1 -21.4%, CS(=O)(=O)N1CCC2(CCN(Cc3ccncc3)CC2)CC1 -33.9%, COc1ccc(C(=O)COC(=O)c2ccc(NC(=O)c3ccccc3)cc2)cc1 -6.93%, CN(C)CCNc1nc2c(c(=O)n(C)c(=O)n2C)n1C -4.31% [at 11.4 µM], O=C(O)/C=C\C(=O)Nc1ccccn1 14.6% [at 11.4 µM], NCCNc1ncnc2ccc(Cl)cc12 -2.27% [at 11.4 µM], O=P(O)(CCP(=O)(O)c1ccccc1)c1ccccc1 2.23% [at 11.4 µM], O=S(=O)(c1ccc(Br)cc1)N1CCN(S(=O)(=O)c2ccc(Br)cc2)CC1 -4.78% [at 11.4 µM], Cc1ccc(S(=O)(=O)N[C@H]2COC(=O)[C@@H](Cc3ccccc3)NC(=O)[C@@H](C)COC(=O)C/C=C\[C@@H]2C)cc1 32% [at 11.4 µM], COC(=O)c1ccccc1NC(=O)CSc1nnc(C(CO)NC(=O)c2ccccc2Cl)n1C (centres undefined) -8.18%, O=C(c1c(O)c2ccc(Cl)cc2[nH]c1=O)C1CC1 9.43%, CCC(=O)Nc1ccc(C(=O)CSc2nnc(-c3ccc(O)cc3)n2CC2CCCO2)cc1OC (centres undefined) -29.4%, CN(C)C(=O)c1ccc(-c2ccc3ncnc(N4CCOCC4)c3c2)cc1 -28.9%, CSc1nc(N)c2ncn([C@H]3O[C@H](COP(=O)(O)OP(=O)(O)O)[C@@H](O)[C@@H]3O)c2n1 -16.9%, O=C(COc1ccc(/C=N/NC(=O)c2ccccc2)cc1)Nc1ccc([N+](=O)[O-])cc1 47%, CN(C)c1ncc2nc(-c3ccc(F)cc3)c(=O)n(C)c2n1 -2.46%, CN1CCN(Cc2nc3cccc4c3c([n+]2[O-])-c2ccccc2-4)CC1 -13.4% [at 11.4 µM], COC(=O)c1ccc(NC(=O)c2ccccc2)o1 -23.3%, CCOc1ccc(C(=O)CCC(=O)O)cc1 -28.2%, CO[C@@H]1COC(=O)CCC[C@@H](C)[C@H](OC)COC(=O)CCC[C@H]1C 5.51% [at 11.4 µM], O[C@@H](c1cc(C(F)(F)F)nc2c(Cl)cc(Cl)cc12)[C@@H]1CCCCN1 -14.3% [at 11.4 µM], COCC(=O)N1CCC[C@@]2(CCN(Cc3ccc(C#N)cc3)C2)C1 38.5%, CCC1CCCCN1Cc1cc(OC)c(O)c([N+](=O)[O-])c1 (centres undefined) -2.44%, Cn1cccc1C(=O)N1CCC2(CC1)CCN(c1ccccc1)CC2 -18.5%, NC(N)=N[C@@H]1C(O)[C@H](N=C(N)N)[C@@H](O)C(O)[C@H]1O (some centres undefined) 12.7% [at 11.4 µM], COCC(=O)N1CCC2(CC1)CCN(C(=O)NC(C)C)CC2 -30.3%, Cc1oc(C(C)(C)C)cc1C(=O)Nc1cccc(/C=C/C(=O)O)c1 -12.3%, COc1ccccc1CN1CCCC2(CCN(C(=O)c3ccco3)CC2)C1 8.58%, CN(C)C(=O)c1ccc(-c2cncnc2NCc2ccccc2)cc1 -10.8%, O=S(=O)(O)C1CCNCC1 12.3%, CCOC(=O)c1c(NC(=O)c2ccc(S(=O)(=O)N3CCOCC3)cc2)sc2c1CCN(C)C2 30.2%, O=C1Nc2cc(C(=O)N3CCOCC3)ccc2SC1N1CCOCC1 (centres undefined) 10.9%, COc1ccc(/C(O)=C2\C(=O)C(=O)N(c3cc(C)on3)C2c2ccc(OC)c(OC)c2)cc1OC (centres undefined) 1.84%, COc1c(Cl)cc(Cl)cc1CNCCNCCO 14.6%, COCCn1c(=O)c(-c2ccc(Cl)cc2)nc2cnc(Nc3ccccc3)nc21 16.1%, COc1ccc(-c2nc3cnc(N4CCN(C)CC4)nc3n(CCC#N)c2=O)cc1 -0.278%, C=CCOc1ccc(CNC(C)(C)CO)cc1OC 23.4%, C=CCOc1ccc(CNC(C)(C)CO)cc1OCC 68%, CC(C)CC(=O)N1CCC(O)(CS(=O)(=O)Cc2ccc(Cl)cc2)CC1 -5.81%, CC(C)(C)C(=O)N1CCC(O)(CS(=O)(=O)Cc2ccc(Cl)cc2)CC1 -29.6%, COCCn1c(=O)c(C)nc2cnc(N3CCN(C)CC3)nc21 5.94%, COc1ccc(CO/N=C/c2c(C)[nH]c(=O)[nH]c2=O)cc1 -20%, O=C(O)[C@@H]1[C@H](C(=O)O)[C@H]2C(=O)C=C[C@H]1N2Cc1ccccc1 2.25% [at 11.4 µM]

AC50, inactive:
Cn1cccc1C(=O)N1CCC2(CC1)CN(C(c1ccccc1)c1ccccc1)C2

AC50, active:
COc1ccc(CNc2cc(-c3ccccc3OC)ncn2)c(OC)c1 2 µM, Cc1cc(C(=O)N/N=C/c2cccc(OC(=O)c3ccco3)c2)n[nH]1 25.1 µM, CCC(=O)Nc1ccc(/C(C)=N\NS(=O)(=O)c2ccc(C)cc2)cc1 3.98 µM, N[C@@H](Cn1ccc(=O)n(Cc2ccccc2C(=O)O)c1=O)C(=O)O 0.1 µM, Cc1ccc(OCC(=O)Nn2cnc3ccccc32)cc1 20 µM, N#Cc1nc(COc2ccccc2Cl)oc1NCc1ccco1 2.24 µM, CC1(C(=O)CSc2nc3ccccc3s2)CCC(=O)O1 (centres undefined) 11.2 µM, N=c1sccn1CC(=O)Nc1cccc(Oc2ccccc2)c1 15.8 µM, CN(C)C(=O)c1ccc(-c2nc(Nc3ccccc3)c3ccccc3n2)cc1 15.8 µM, Cc1ccc(Sc2nc(C)cc(C)c2S(C)(=O)=O)cc1 3.16 µM, CC(C)Oc1cccc(C(=O)NC(=S)N2CCN(c3ccc(C(F)(F)F)cc3[N+](=O)[O-])CC2)c1 8.91 µM, O=C(NNc1nc2ccccc2s1)C1CC1 15.8 µM, CC1(C)SC(=S)N(Cc2ccc3c(c2)OCO3)C1N(O)C(=O)NC1CCCCC1 (centres undefined) 3.55 µM, O=C(c1sc2ccccc2c1Cl)N(Cc1ccccc1)C1CCS(=O)(=O)C1 (centres undefined) 3.16 µM, Cc1cc(C)n2nc(SCN3C(=O)c4ccccc4C3=O)nc2n1 2.51 µM, O=C(COc1ccccc1C(=O)N/N=C\c1ccc(O)c(O)c1)N/N=C/c1ccc(O)c(O)c1 15.8 µM, C[C@@](O)(CNS(=O)(=O)c1ccccc1)c1ccccc1 1 µM, COC(=O)[C@@]1(Cc2ccc(F)cc2)[C@H]2c3cc(C(=O)N4CCCC4)n(CCc4ccc(O)c(O)c4)c3C[C@H]2CN1C(=O)c1ccccc1 15.8 µM, COCCNc1ncnc2ccc(-c3ccccc3C(F)(F)F)cc12 6.31 µM, COc1ccccc1-c1cc(N(C)Cc2ccco2)ncn1 3.98 µM, CCOCC(=O)Nc1cc(C(=O)Nc2ccccc2)ccc1Cl 10 µM, CCOC(=O)CN1C(=O)Nc2ccc(Br)cc2C1c1ccccc1 (centres undefined) 3.98 µM, Clc1ccccc1NN(Cc1ccccn1)c1ccccc1Cl 3.98 µM, CCC/C=C(\CCC)C(NS(=O)(=O)c1cccs1)c1ccc(C(=O)OC)cc1 (centres undefined) 0.794 µM, O=C(NCc1cccnc1)c1sc2cc(Cl)ccc2c1Cl 2 µM, O=C1c2ccccc2C(=O)N1CCCCN(C(=O)c1cccc([N+](=O)[O-])c1)c1ccc(Cl)cc1 3.16 µM, Cc1c2cccc(Sc3ccccc3)c2c2c3c(cccc13)[S+](c1ccccc1)C2 (centres undefined) 0.0631 µM, CC(C)CC1CC(=O)OC1(C)C(=O)CSc1nc2ccccc2s1 (centres undefined) 7.94 µM, CC(C)(C)c1nnc(NC(=O)c2cc(-c3ccccc3)nc3ccccc23)s1 5.01 µM, CC(C)c1nnc(-c2ccc(Cl)cc2)c(N(C)C)n1 2.51 µM, COc1ccc(C2=NOC(C(=O)N3CCCc4ccccc43)C2)cc1 (centres undefined) 15.8 µM, Cc1nnc(-c2cccc(Br)c2)c2cn(-c3ccccc3Cl)nc12 1.78 µM, CCCCNC(=S)NNC(=O)c1sccc1C 0.794 µM, COCCCNC(=O)CN(c1ccc(OC)cc1)S(=O)(=O)c1ccc(NC(C)=O)cc1 15.8 µM, S=C1N(c2ccccc2)C(c2ccc(Cl)cc2)N2CCCN12 (centres undefined) 2.24 µM, CN(c1ccccc1)c1ccc(/C=c2\s/c(=C(/C#N)C(=O)C(C)(C)C)n(Cc3ccco3)c2=O)cc1 1.78 µM, COc1cnc(SCc2ccc(Cl)cc2)nc1Cl 1.58 µM, COC(=O)[C@@]1(Cc2ccc(OC)cc2)[C@H]2c3cc(C(=O)N(C)C)[nH]c3C[C@H]2CN1C(=O)c1ccccc1 5.01 µM, O=C1C2Sc3[nH]c(=O)sc3C(c3ccccc3)C2C(=O)N1c1ccccc1 (centres undefined) 2.24 µM, COc1cc(C)ccc1OCCCOc1ccccc1Cl 1.12 µM, CCOC(=O)N1N=C(c2ccccc2)CC1(O)C(F)(F)F (centres undefined) 15.8 µM, C=CCN=C1CC(C)(C)CC(=O)/C1=C(\O)c1ccccc1 25.1 µM, CCC(C)c1ccc(Nc2ncccc2C#N)cc1 (centres undefined) 4.47 µM, Cc1ccccc1CSc1nnc(-c2cccs2)n1Cc1ccco1 1.41 µM, c1coc(CN2CCN(C(c3cccs3)c3nnnn3C3CCCC3)CC2)c1 (centres undefined) 10 µM, COc1ccc2c(c1)C(c1ccc([N+](=O)[O-])cc1)=NNC(c1ccco1)=N2 7.08 µM, O=C1C2CCC(C(O)C2)N1Cc1ccccc1 (centres undefined) 15.8 µM, COc1ccc(CN2C(=O)c3ccccc3C(/C=N\OCc3ccc(F)cc3)C2=O)cc1 (centres undefined) 2.51 µM, CCN(CC)S(=O)(=O)c1cc(C(=O)OC)ccc1Cl 11.2 µM
